The source of these data is the supplement of paper PMC3334620.

Over roughly 33,000 sequences, “E-score (-0.5 to 0.5)” has its median near -0.036; the highest 2% begin near 0.37. This is one part of a sample in which the highest values are shown more often than they occur.

The target of the test is T1, Yer064c (UniProt P40041).
T1 sequence: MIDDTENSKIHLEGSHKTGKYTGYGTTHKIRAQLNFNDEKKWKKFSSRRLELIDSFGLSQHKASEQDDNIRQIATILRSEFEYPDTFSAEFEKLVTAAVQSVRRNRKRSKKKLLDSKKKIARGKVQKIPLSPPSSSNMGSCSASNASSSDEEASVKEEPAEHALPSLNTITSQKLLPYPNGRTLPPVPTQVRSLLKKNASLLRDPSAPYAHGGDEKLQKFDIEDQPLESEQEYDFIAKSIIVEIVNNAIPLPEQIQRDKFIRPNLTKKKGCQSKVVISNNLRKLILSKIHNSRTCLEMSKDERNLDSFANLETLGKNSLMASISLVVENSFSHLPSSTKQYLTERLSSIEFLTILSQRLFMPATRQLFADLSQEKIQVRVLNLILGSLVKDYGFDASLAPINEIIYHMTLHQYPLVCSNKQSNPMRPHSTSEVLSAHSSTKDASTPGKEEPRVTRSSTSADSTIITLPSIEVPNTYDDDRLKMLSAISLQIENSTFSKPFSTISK
As to the kind of experiment: PBM E-score (8-mer binding enrichment) (E-score (-0.5 to 0.5)); higher = stronger / more preferred TF binding. As to conditions: protein concentration: 200 nM; construct: GST-full length. As to the method:
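Universal 'all 10-mer' protein binding microarrays (Agilent AMADID 015681) probed with GST-tagged S. cerevisiae TFs (full-length or DBD) made by in vitro transcription/translation (PURExpress), about 100-200 nM. Bound TF was detected with fluorescent anti-GST. Each ungapped 8-mer (which stands for itself and its reverse complement) is scored by the PBM enrichment score (E-score), a modified Wilcoxon-Mann-Whitney statistic from -0.5 to +0.5, computed with the Universal PBM Analysis Suite. Scale: above 0.35 generally sequence-specific binding.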
Turning to ATGATTGG, the “PBM E-score” value is 0.286.
Turning to AACTCTGC, the “PBM E-score” value was 0.0728.
Turning to AACAGTCT, the “PBM E-score” value is 0.204.
As for GGGAGCCA, the figure is -0.00881; as for ATTCAAAT, 0.214; as for ACAGCGAC, 0.00958.
The same measure for GACTCTAA: 0.381; for GAATCAGA: 0.402.
Take ACAACATC: the “PBM E-score” value is -0.143.
Consider ATGGCTCG, for which the “PBM E-score” value was 0.237.
GAGATGAC: the “PBM E-score” value was 0.367.
As for TTAGTGAA, the “PBM E-score” value worked out at 0.178.
As to GACTCCTA, the “PBM E-score” value was 0.443.
As for AAGTAGTG, the figure is -0.157; as for CGTCTCCC, -0.223.
For the sequence ACTCATTG, the “PBM E-score” value came to 0.382.
GAGAGCCA: the “PBM E-score” value is 0.132.
Turning to CATCATTC, the “PBM E-score” value was 0.0981.
The same measure for ATCGGAGC: -0.0582; for ATCGTGAG: 0.124; for GGTGGCTA: 0.181.
In the case of CTCTTGCA, the “PBM E-score” value was 0.00318.
Turning to AGGCGACC, the “PBM E-score” value was found to be -0.191.
As to GGATTACA, the “PBM E-score” value was 0.0898.
For the sequence CCTTCTGA, the “PBM E-score” value was -0.0564.
Consider CCTAGTCC, for which the “PBM E-score” value was 0.0749.
The same measure for GACGAAGA: 0.0944; for GACTCATA: 0.477; for CTCAATCC: 0.146.
Turning to GTACCGCA, the “PBM E-score” value worked out at -0.0756.
As to GTAGCGAA, the “PBM E-score” value was -0.0282.
Turning to GATCATAC, the “PBM E-score” value stood at -0.0115.
The same measure for ATTGAGTC: 0.479.
As for GATCCGCC, the figure is -0.041; as for ATGAATCG, 0.355.
With GGACTCGA, the “PBM E-score” value came to 0.118.
In the case of CTAACCGA, the “PBM E-score” value was determined as 0.171.
Consider ATTAATCA, for which the “PBM E-score” value was determined as 0.441.
The same measure for AACCCATA: 0.111; for TAAGACTA: 0.423.
With CCCATGCC, the “PBM E-score” value is -0.231.
As for ACGACGAA, the “PBM E-score” value is 0.139.
Regarding AGGCCTGC, the “PBM E-score” value was -0.27.
For the sequence GACCTGTA, the “PBM E-score” value was determined as -0.193.
CCTGGACA: the “PBM E-score” value turned out to be -0.127.
The same measure for AGTTAGCC: 0.127; for GTGAGAAA: -0.0285.
With AAGTGATG, the “PBM E-score” value came out at 0.0804.
Consider ATGACTGG, for which the “PBM E-score” value was determined as 0.409.
With GCCATGAC, the “PBM E-score” value worked out at 0.307.
On to AACTAACC, for which the “PBM E-score” value came out at 0.0831.
As for CTAGTCAG, the figure is 0.418; as for GAGTCACA, 0.493.
As for TAAGACCA, the “PBM E-score” value turned out to be 0.112.
On to GTAGTAAC, for which the “PBM E-score” value worked out at 0.0921.
Take AAGTGACG: the “PBM E-score” value stood at 0.0587.
As to ATTAAGGA, the “PBM E-score” value worked out at 0.176.
As for ACTTTCTG, the “PBM E-score” value amounted to 0.208.
With AGGAGCGC, the “PBM E-score” value was -0.205.
For the sequence GAGCACGC, the “PBM E-score” value turned out to be -0.163.
Turning to AGCTGTCG, the “PBM E-score” value was -0.196.
For the sequence AGAGTCGG, the “PBM E-score” value is 0.326.
As for CACTCCAC, the figure is 0.0622; as for GAGACCAA, -0.0383.
For GTCTATCA, the “PBM E-score” value worked out at 0.0174.
As for CAGTCATC, the “PBM E-score” value worked out at 0.467.
With AAGATGAC, the “PBM E-score” value was 0.312.
Consider TGACTAAA, for which the “PBM E-score” value was determined as 0.484.
With GCGTGAAA, the “PBM E-score” value is -0.106.
The same measure for CGTCAGTC: 0.291; for CCTGAGGA: 0.00765.
The same measure for CGGGAGTC: 0.413.
In the case of CGTGATGA, the “PBM E-score” value is 0.104.
As to GATGAATA, the “PBM E-score” value was found to be 0.176.
Take CGACTAAC: the “PBM E-score” value was determined as 0.43.
Regarding CTTGTGAC, the “PBM E-score” value came to 0.222.
In the case of AAAGTCAC, the “PBM E-score” value is 0.411.
In the case of AACTATAA, the “PBM E-score” value is 0.0773.
In the case of AAGTCGTA, the “PBM E-score” value was 0.328.
As for AAATAGTG, the figure is 0.062.
In the case of GTGAATGA, the “PBM E-score” value was 0.14.
As for CGCTCATC, the “PBM E-score” value was 0.0112.
Regarding GATTCGAA, the “PBM E-score” value amounted to 0.207.
Take CATAGCAA: the “PBM E-score” value was -0.0521.
GGGCCCGA: the “PBM E-score” value amounted to -0.142.
CGGGAGAC: the “PBM E-score” value is 0.106.
